From PubChem
This is a sample that favours compounds with a hit; in the whole collection about 1% have one here.
LANA-H2A inh: blocks KSHV LANA binding to histone H2A/H2B; Q9QR71; AID 2629; inhibition, % (no concentration beside the values); 320,000 compounds, 0.6% hits; cell-free LANA-H2A/H2B peptide, fluorescence polarization; in the data active means inhibition mostly above about 10%, no sharp cut-off; inactive means mostly below about 6.7%
Cardiac RTF inh: cardiac RTF calcium desensitization | inhibition, % at 7.15 µM | P19429+P45379 | 340,000 compounds, 0.12% hits | IANBD-labeled cardiac RTF, Ca2+ fluorescence;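 active means inhibition above the mean inhibition of all tested compounds plus 3 SD, cut at about 17% in these data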;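 further: assay run at fixed EC70 calcium of 1.6 mM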
Keap1 Nrf2 FP: inhibitors of human Keap1-Nrf2 protein-protein interaction; Q14145; inhibition, % at 9.4 µM; Keap1 Kelch-Nrf2 peptide fluorescence polarization, 1536-well; 340,000 compounds, 0.15% hits; in the data active means inhibition above about 12%;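 further: human Keap1 Kelch domain with fluorescein labeled Nrf2 9mer peptide probe; 0% = neutral control wells and 100% = peptide positive control; higher means more block of Keap1 binding to Nrf2 peptide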
LANA DNA inh: blocks KSHV LANA C-terminal domain binding to DNA. AID 504423. MBP-C-LANA/FAM-LBS DNA binding, fluorescence polarization. inhibition, % at 9 µM. 340,000 compounds, 0.078% hits;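 active means highest replicate inhibition at or above 60% at 9 µM, even if other replicates fall short; inactive means all replicates below 60% inhibition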;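 further: 0% = neutral control wells and 100% = 4 µM acridine orange control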
cardiac RTF act: increases calcium sensitivity of human cardiac regulated thin filaments; AID 493008; 340,000 compounds, 0.24% hits; P19429+P45379; IANBD-labeled TnC RTF fluorescence at EC20 calcium; 0% EC20 calcium, 100% full calcium; activation, % at 7.2 µM;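 active means activation above the mean over all tested compounds plus 3 SD, cut at about 30% in these data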;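 further: rise in fluorescence read as greater calcium sensitivity of cardiac thin filaments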
Keap1 TSA: binds and thermally shifts human Keap1 Kelch domain | shares compounds with Keap1 Nrf2 FP | Keap1 Kelch thermal shift, delta Tm; stronger effect = higher value | max delta Tm, degrees C | 400 compounds, 8% hits | AID 651823; in the data active means max delta Tm above about 0.48 degrees C
Dye-only ctr: counter-screen for Keap1 thermal shift hits: dye-only artifacts | 140 tested, under 10 active | Sypro Orange dye-only thermal melt, no protein, delta Tm; top dose 26 µM | shares compounds with Keap1 Nrf2 FP | delta Tm, degrees C (no concentration beside the values) | AID 651858;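 active means at highest dose tested, delta Tm positive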
The depositor's hits bear a star; i = inactive; nt = no result given.

SMILES	LANA-H2A inh	Cardiac RTF inh	Keap1 Nrf2 FP	LANA DNA inh	cardiac RTF act	Keap1 TSA	others
O=C(CC(C(=O)O)P(=O)(c1ccccc1)c1ccccc1)c1ccccc1 (stereo not given)	1	-2	-2	-1	-3	nt
CC(C)NC(=O)N(C)C[C@H]1Oc2ccc(NS(=O)(=O)c3cn(C)cn3)cc2C(=O)N([C@H](C)CO)C[C@@H]1C	3	0	29*	22	-5	-0.11
Cc1ccccc1N1C(=O)c2cccc3c(N(C)CCO)ccc(c23)C1=O	9	-153	14*	57	179*	-0.02
COc1ccccc1NC(=O)C(C)OC(=O)C1COc2ccccc2O1 (stereo not given)	21*	-9	22*	10	15	-0.1
O=C(Nn1cnnc1)c1ccc(Cl)c(Cl)c1	-1	-10	22*	12	6	-0.05
COc1cccc(NC(=O)CN(C)CC(=O)NCc2ccco2)c1	-8	3	24*	81*	-7	-0.07	Dye-only ctr=-22
O=C(NCc1cccc(F)c1)c1cccc2c1C(=O)c1ccc(N3CCCC3)cc1S2(=O)=O	25*	-85	15*	31	76*	-0.02
Cc1ccc(NC(=O)CN2C(=O)NC3(CCCCCC3)C2=O)cc1Cl	5	-13	20*	-1	0	-0.03
CC1(C)CC(=O)C2=C(C1)OC(N)=C(C#N)[C@@H]2c1ccccc1[N+](=O)[O-]	9	-53	39*	36	41*	-0.02	Dye-only ctr=-28
O=C(O)CCNc1ccc(NCCC(=O)O)c2c1C(=O)c1ccccc1C2=O	0	-22	13*	55	7	0.63*	Dye-only ctr=-26
COc1ccc(NC(=O)CN(C)C(C)C(=O)N2CCCCC2)cc1 (stereo not given)	6	-6	1	-1	1	nt
c1ccc2c(c1)CCCN2Cc1nnnn1CC1CCCO1 (stereo not given)	4	-64	20*	31	37*	-0.19
CCOC(=O)N/N=C/c1c(C)nn(-c2ccccc2Cl)c1Cl	1	-4	0	0	2	nt
O=c1nc(/C=C/c2ccc(-c3ccc(F)cc3)o2)cc(C(F)(F)F)[nH]1	-2	nt	nt	nt	nt	nt
CN1CCN(CC(=O)Nc2ccccc2C(F)(F)F)CC1	3	-1	-5	0	1	nt
CCOc1ccccc1C=C1SC(=S)NC1=O	nt	-3	37*	5	8	0.06
O=C(NCC(=O)N1CCN(c2ncccn2)CC1)c1cccs1	5	-2	-6	1	-4	nt
O=c1c(NCCc2ccc(Cl)cc2)c(-c2ccccc2)c1=O	-4	0	-4	-3	0	nt
CN(CC(=O)Nc1cc(C(F)(F)F)ccc1-n1cncn1)Cc1ccccc1N1CCOCC1	nt	-6	41*	19	9	-0.16	Dye-only ctr=-27
COc1ccc(NC(=O)c2cccc(-c3ccc(O)cc3)c2)cn1	9	-36	13*	41	16	0.15
O=C(NCCc1nc2ccccc2[nH]1)/C(=C/c1ccco1)NC(=O)c1ccc(Br)cc1	-6	-4	-2	0	12	nt
CNc1nnc(SCC(=O)c2cc(C)n(C3CC3)c2C)s1	1	-5	46*	26	-1	-0.08
O=[N+]([O-])c1cc(C(F)(F)F)ccc1NC1CCN(Cc2ccccc2)CC1	1	nt	43*	29	nt	-0.06	Dye-only ctr=-22
O=C(C[n+]1ccc(/C=N/O)cc1)NCc1ccccc1	1	-2	-2	1	4	nt
COC(=O)c1ccc2c(c1O)C(=O)c1ccccc1C2=O	-1	-3	1	-1	-1	nt
Cc1cc(C)c(S(=O)(=O)n2c([N+](=O)[O-])cnc2C)cc1C	-3	11	3	-1	2	nt
COc1cc2c(cc1OC)C(c1ccccc1C)CC(=O)N2 (stereo not given)	-2	-7	-3	3	3	nt
COc1ccccc1C/C(N)=N/OC(=O)COc1cc(C)cc(C)c1C	1	4	-2	0	-5	nt
COc1ccc(C(=O)N(C)C2(C)CCS(=O)(=O)C2)cc1OC (stereo not given)	-4	-1	0	1	-5	nt
CCC(C(=O)NC1C(=O)N2C(C(=O)O)=C(CSc3nnc(C)s3)CSC12)c1ccccc1 (stereo not given)	nt	-12	30*	17	8	-0.12	Dye-only ctr=-26
